PubChem BioAssay (NCATS)
Inconclusive results are not listed. Activity calls are given as the source filed them. Calls follow the shape of the dose curve; as a rule, active = well fitted curve in the direction sought with a large enough effect; inconclusive = small, poorly fitted or top-dose-only effect, or another doubt; inactive = no such curve, though single readings can be large; an effect the other way counts as inactive or inconclusive.

Columns and labels:
[1] = qHTS to identify inhibitors of the type 1 interferon - major histocompatibility complex class I in skeletal muscle: primary screen against the NCATS LOPAC collection (AID 1347405);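 also: human myoblasts with HiBiT tag on endogenous HLA-B stimulated by IFN-beta; lytic HiBiT luminescence reporting HLA-B protein level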
Procedure, shortened: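 IFN-beta-stimulated (4 ng/ml) HLA-B HiBiT knock-in myoblasts, compound-treated 24 hrs up to 46 uM final; signal via LgBiT complementation and furimazine luminescence.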

[2] = qHTS to identify inhibitors of the type 1 interferon - major histocompatibility complex class I in skeletal muscle: primary screen against the NCATS Pharmaceutical Collection (AID 1347407);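 also: luminescence of HiBiT knocked into endogenous HLA-B as interferon-induced MHC class I level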; also: potency is read from the fitted curve at half-maximal effect
Procedure, shortened: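 HLA-B HiBiT myoblasts, dexamethasone-free growth medium + 4 ng/ml IFN-b; compounds pinned 1 h after seeding, […] from 46 uM; 24 h, 37 C, 5% CO2; lytic HiBiT detection, 10 min RT, luminescence.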

[3] = qHTS for inhibitors of adenylyl cyclases using a fission yeast platform: a pilot screen against the NCATS LOPAC library (AID 1347410)
Procedure, shortened: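 Read-out: fbp1-GFP fluorescence by laser scanning cytometry (488 nm laser), a gain of signal when AC/cAMP-PKA signalling is inhibited. Strain CHP2027 expressing AC9, GNAS and PDE4D2; compounds at up to 57 µM; 18 h, 30C.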

[4] = target: Protein phosphatase 1D (Homo sapiens) (UniProt O15297); assay: RapidFire Mass Spectrometry qHTS Assay for Modulators of WT P53-Induced Phosphatase 1 (WIP1) (AID 1347424);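 also: amount of dephosphorylated VEPPL-S-QETFS peptide product formed by WIP1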; also: potency is read from the fitted curve at half-maximal effect
Protein phosphatase 1D (Homo sapiens), sequence (O15297 whole entry, looked up): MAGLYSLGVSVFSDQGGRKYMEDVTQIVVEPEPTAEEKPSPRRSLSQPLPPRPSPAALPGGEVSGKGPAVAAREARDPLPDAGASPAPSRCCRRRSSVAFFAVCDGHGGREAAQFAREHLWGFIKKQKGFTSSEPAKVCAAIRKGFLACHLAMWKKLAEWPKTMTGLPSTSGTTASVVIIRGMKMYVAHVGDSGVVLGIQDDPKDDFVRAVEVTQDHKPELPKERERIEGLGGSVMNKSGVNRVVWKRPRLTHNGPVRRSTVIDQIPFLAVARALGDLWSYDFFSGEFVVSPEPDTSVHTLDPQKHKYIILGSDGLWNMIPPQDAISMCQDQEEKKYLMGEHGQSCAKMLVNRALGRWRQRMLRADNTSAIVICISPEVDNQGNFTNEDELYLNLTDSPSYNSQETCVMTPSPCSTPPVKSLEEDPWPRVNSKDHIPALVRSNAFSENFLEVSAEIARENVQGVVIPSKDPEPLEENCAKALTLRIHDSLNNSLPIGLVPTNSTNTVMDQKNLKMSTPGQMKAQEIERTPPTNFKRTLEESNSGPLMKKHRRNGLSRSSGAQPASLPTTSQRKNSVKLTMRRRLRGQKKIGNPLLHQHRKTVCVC
Procedure, shortened: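 RapidFire mass spectrometry measured dephosphorylated peptide after 5 min room-temperature reaction of 2 uM VEPPL-pS-QETFS with 10 nM WIP1 (50 mM Tris-HCl pH 7.5, 30 mM MgCl2, 0.1 mM EGTA, BSA), following 1 hr compound preincubation; 1 uM isotope-labelled product standard.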

[5] = target: Protein phosphatase 1D (Homo sapiens) (UniProt O15297); assay: Rhodamine-PBP qHTS Assay for Modulators of WT P53-Induced Phosphatase 1 (WIP1) (AID 1347425)
Procedure, shortened: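 WIP1 (5 nM final) was preincubated with compound for 1 hour at room temperature. It then dephosphorylated 10 uM VEPPL-pS-QETFS peptide in Tris-HCl pH 7.5 with 30 mM MgCl2. Released Pi was detected by 10 uM Rh-PBP fluorescence (ex 525/em 598 nm) read at 1-min intervals for 11 min, as delta f1 - f0.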

[6] = Validation qHTS assay for inhibitors of Activation Induced Cytidine Deaminase (AID): UDG Counterscreen signal (AID 1347427)
Procedure, shortened: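 Fluorescence at 560 nm excitation, 665 nm emission reports UDG signal after 250 mM NaOH (2x) addition and 30 min. Enzymes (AID 1 uM, UDG 2 U/mL, at 4/3x) preincubated 10 min with compound, then 4 h with 4x 250 nM DJC20/DJC23 substrate at room temperature.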

[7] = target: Single-stranded DNA cytosine deaminase (Homo sapiens) (UniProt Q9GZX7); assay: Validation qHTS assay for inhibitors of Activation Induced Cytidine Deaminase (AID): AID signal (AID 1347429)
Single-stranded DNA cytosine deaminase (Homo sapiens), sequence (Q9GZX7 whole entry, looked up): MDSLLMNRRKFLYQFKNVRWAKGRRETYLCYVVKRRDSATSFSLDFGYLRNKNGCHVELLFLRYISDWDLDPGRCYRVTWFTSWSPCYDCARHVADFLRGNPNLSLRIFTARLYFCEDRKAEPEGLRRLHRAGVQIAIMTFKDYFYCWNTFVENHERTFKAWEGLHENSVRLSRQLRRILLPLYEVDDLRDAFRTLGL
Procedure, shortened: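 Compounds (up to 114 uM final) are tested against AID plus UDG using DJC20/DJC23 FRET substrate. Reactions incubate 4 hr at room temperature, receive NaOH for 30 min, and are read at Ex 540/Em 590 nm.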

[8] = qHTS to identify inhibitors of the type 1 interferon - major histocompatibility complex class I in skeletal muscle: primary screen against the NCATS Mechanism Interrogation Plate v5.0 (MIPE) Libary (AID 1347411); also: nearly all actives have a fitted effect of over 65% in size
Procedure, shortened: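 IFN-beta-driven (4 ng/ml) HLA-B-HiBit expression in CRISPR-tagged C25cl48 myoblasts; compounds 11-pt, 1:3, max 46 uM, 24 hr exposure; lytic NanoLuc complementation luminescence.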

Measured: Potency

c1ccc(C2CC2)c(OCC2=NCCN2)c1
inactive: [1] | [2] | [3] | [4] | [5] | [6] | [7]

COc1ccccc1N1CCNCC1
inactive: [1] | [2] | [3] | [4] | [5] | [6] | [7]

Cc1cccc(C)c1NC(=O)CN1CCCC1=O
inactive: [1] | [2] | [3] | [8] | [4] | [5] | [6] | [7]

CC(O)(CS(=O)(=O)c1ccc(F)cc1)C(=O)Nc1ccc(C#N)c(C(F)(F)F)c1 (stereo unspecified)
inactive: [1] | [3] | [8]

Cc1ccc(S(=O)(=O)N[C@@H](CCCCN)C(=O)CCl)cc1
inactive: [1] | [2] | [3] | [4] | [5] | [6] | [7]

CNCC(O)c1ccc(O)cc1 (stereo unspecified)
inactive: [1] | [2] | [3] | [8] | [4] | [5] | [6] | [7]

CN(C)[C@@H]1C(=O)C(C(N)=O)=C(O)[C@@]2(O)C(=O)C3=C(O)c4c(O)cccc4[C@@](C)(O)[C@H]3C[C@@H]12
inactive: [2] | [8]

c1ccc2c(c1)OCC(C1=NCCN1)O2 (stereo unspecified)
inactive: [2] | [3] | [4] | [5] | [6] | [7]

N#CC(C#N)=Cc1ccc(O)c(O)c1
inactive: [1] | [2] | [3] | [4] | [5] | [6] | [7]

CCN(C(C)=O)c1cccc(-c2ccnc3c(C#N)cnn23)c1
inactive: [2] | [4] | [5]

N[C@@H](Cc1ccc(Oc2cc(I)c(O)c(I)c2)c(I)c1)C(=O)O
inactive: [2]
active: [4] 12.6 µM

COc1ccc2c(c1OC)CN1CCc3cc4c(cc3C1C2)OCO4 (stereo unspecified)
inactive: [2] | [4] | [5]

C=CCN1CC[C@]23c4c5ccc(O)c4O[C@H]2C(=O)CC[C@@]3(O)[C@H]1C5
inactive: [2] | [4] | [5]

CC1NCCOC1c1ccccc1 (stereo unspecified)
inactive: [2] | [4] | [5]

COc1ccc(C(=O)c2c(C)n(CCN3CCOCC3)c3ccccc23)cc1
inactive: [2] | [4] | [5]

O=C(NC(O)C(Cl)(Cl)Cl)NC(O)C(Cl)(Cl)Cl (stereo unspecified)
inactive: [2] | [4] | [5]

C#CCOC(C(=O)OCCN(C)C)(c1ccccc1)c1ccccc1
inactive: [2] | [4] | [5]

Cc1ccc(-c2nc3ccc(C)cn3c2CC(=O)N(C)C)cc1
inactive: [2] | [4] | [5]

C[C@H]1O[C@@H](O[C@H]2[C@@H](O)C[C@H](O[C@H]3[C@@H](O)C[C@H](O[C@H]4CC[C@@]5(C)[C@H](CC[C@@H]6[C@@H]5CC[C@]5(C)[C@@H](C7=CC(=O)OC7)CC[C@]65O)C4)O[C@@H]3C)O[C@@H]2C)C[C@H](O)[C@@H]1O
inactive: [4] | [5]
active: [2] 0.0264 µM

Oc1ccccc1-c1ccccc1
inactive: [2] | [4] | [5]

CC(C)(C)CC(C)(C)c1ccc(O)cc1
inactive: [2] | [4] | [5]

O=C(O)c1ccc2[nH]cc(CCCCN3CC=C(c4ccccc4)CC3)c2c1
inactive: [2] | [4] | [5]

CC(C)(N)Cc1ccc(Cl)cc1
inactive: [2] | [4] | [5]

N[C@@H]1C[C@H]1c1ccccc1
inactive: [2] | [8] | [4] | [5]

C=C1CC[C@@]2(O)[C@H]3Cc4ccc(O)c5c4[C@@]2(CCN3CC2CC2)[C@H]1O5
inactive: [2] | [4] | [5]

COC[C@@H](NC(C)=O)C(=O)NCc1ccccc1
inactive: [2] | [8] | [4] | [5]

OCCOc1ccccc1
inactive: [2] | [4] | [5]

CCC(C(N)=O)N1CCCC1=O (stereo unspecified)
inactive: [2] | [4] | [5]

O=c1oc2ccccc2c(O)c1C(CC(O)c1ccc(-c2ccc(Br)cc2)cc1)c1ccccc1 (stereo unspecified)
inactive: [2]
active: [4] 8.91 µM

Clc1ccc(CCC(Cn2ccnc2)Sc2c(Cl)cccc2Cl)cc1 (stereo unspecified)
inactive: [2] | [4] | [5]

CCN(CC)CCN1C(=O)CN=C(c2ccccc2F)c2cc(Cl)ccc21
inactive: [2] | [4] | [5]

Oc1cc(Cl)ccc1Oc1ccc(Cl)cc1Cl
inactive: [2] | [4]

CC(C)NCC(O)c1ccccc1Cl (stereo unspecified)
inactive: [2] | [4] | [5]

C[C@]12CCC(=O)C(O)=C1CC[C@@H]1[C@@H]2CC[C@]2(C)C(=O)CC[C@@H]12
inactive: [2] | [8] | [4] | [5] | [6] | [7]

CC1OC(C)OC(C)O1 (stereo unspecified)
inactive: [2] | [4] | [5]

CN1CCN(C(=O)O[C@H]2c3nccnc3C(=O)N2c2ccc(Cl)cn2)CC1
inactive: [2] | [4] | [5]

C[C@]12CC[C@H]3[C@@H](CCC4=CC(=O)CC[C@@H]43)[C@@H]1CC[C@@H]2OC(=O)CCc1ccccc1
inactive: [2] | [4] | [5]

NP(N)(=O)NC(=O)c1ccc(F)cc1
inactive: [2] | [4]

C=C1C[C@@H]2[C@H](CC[C@]3(C)C(=O)CC[C@@H]23)[C@@]2(C)C=CC(=O)C=C12
inactive: [2] | [4] | [5]

c1ccc2c(c1)Nc1ccccc1S2
inactive: [2] | [4] | [5]

O=P1(NCCCl)OCCCN1CCCl (stereo unspecified)
inactive: [2] | [8] | [4] | [5]

Oc1ccc(Cl)cc1Cc1ccccc1
inactive: [2] | [4]

N[C@@H](Cc1ccc(N(CCCl)CCCl)cc1)C(=O)O
inactive: [2] | [8] | [4] | [5]

C=C(C)[C@H]1Cc2c(ccc3c2O[C@@H]2COc4cc(OC)c(OC)cc4[C@@H]2C3=O)O1
inactive: [4] | [5]
